Results from PubChem BioAssay (NCI).
This is part of a sample that, as a whole, favours compounds with a hit. Of some 83,000 tested, about 20% had one in any assay.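 The test compound was applied at a single concentration to cells in 96-well plates for 48 hours, and percent growth was recorded.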 Active and inactive are the calls of the source. The calls were made as follows: active = growth percent below 10; inactive = the rest.

What was measured:
Assay in all cases: NCI-60 one-dose screen, 48 h (100 = growth as untreated, 0 = no growth, -100 = all killed)
Conditions in all cases: 10 µM unless noted
[1] = tested on: SR leukemia
[2] = tested on: RPMI-8226 leukemia
[3] = tested on: OVCAR-4 ovarian
[4] = tested on: SK-OV-3 ovarian
[5] = tested on: IGROV1 ovarian
[6] = tested on: OVCAR-3 ovarian
[7] = tested on: HS 578T breast
[8] = tested on: NCI/ADR-RES ovarian
[9] = tested on: OVCAR-5 ovarian
[10] = tested on: OVCAR-8 ovarian

Measured: growth

CSC(SC)=C(C#N)c1nc2ccccc2s1
inactive: [1] 81.2% | [2] 25% | [3] 68.1% | [4] 19.6% | [5] 49.3% | [6] 70% | [7] 77.1% | [8] 76.7%

O=C1/C(=C/c2ccc(F)cc2)CN(C(=O)C(Cl)Cl)C/C1=C\c1ccc(F)cc1
inactive: [3] 12.7% | [4] 23.5%
active: [1] -18.4% | [2] -31.4% | [9] -53.8% | [5] -50.3% | [6] -95.1% | [7] 6.3% | [8] 5.22%

C=C1C(=O)O[C@H]2[C@H]1CC/C(COC(=O)CSCSCC(=O)OC/C1=C/CC[C@@]3(C)O[C@H]3[C@H]3OC(=O)C(=C)[C@@H]3CC1)=C\CC[C@@]1(C)O[C@@H]21
active: [1] -16.4% | [2] -31.2% | [5] 0.96% | [6] -21.4%
inactive: [3] 50.5% | [4] 104% | [7] 23.1% | [8] 62.4%

Nn1c(=O)c(=O)[nH]c2c(cnn2-c2ccccc2)c1=O
inactive: [1] 94.5% | [2] 103% | [9] 108% | [3] 118% | [4] 102% | [5] 118% | [6] 107% | [7] 111% | [8] 106%

O=C1/C(=C/c2ccccc2F)CN(C(=O)C(Cl)Cl)C/C1=C\c1ccccc1F
active: [1] -11.4% | [2] -27.7% | [9] -41.6% | [5] -36.9% | [6] -94% | [7] 4.55% | [8] 5.18%
inactive: [3] 14.9% | [4] 32.4%

CC1=CCC(OC(=O)C(C)(C)CC(O)(C(C)O)C(O)C2(C)C=CC(Cc3ccc(C(C)C)cc3)(C(C)C)CC2)(C(C)C)CC1 (stereo not given)
inactive: [1] 99% | [2] 108% | [10] 104% | [3] 102% | [5] 95.5% | [6] 102% | [7] 101% | [8] 98.2%

Cc1nc2c(c(=O)[nH]1)C(c1ccccc1)c1ccc3ccccc3c1O2 (stereo not given)
active: [6] 0.0339%
inactive: [1] 19.3% | [2] 27.1% | [9] 87.2% | [3] 64.2% | [4] 11.1% | [5] 38.9% | [7] 22.6% | [8] 14.6%

CCCCNc1cc(-c2cn[nH]c2-c2cc(C)cc(OC)c2)nc(-c2cccnc2)n1
inactive: [1] 60.1% | [2] 83.1% | [9] 85.3% | [3] 73.8% | [4] 97.1% | [5] 115% | [6] 98.8% | [7] 97.6% | [8] 89.8%

O=C1/C=C/[C@@H](O)[C@@H]2C[C@@H](O)C[C@H]2/C=C/CCC[C@@H](O)CCO1
inactive: [1] 101% | [2] 126% | [9] 113% | [3] 85.4% | [4] 90.3% | [5] 108% | [6] 106% | [7] 41.9% | [8] 89.2%

CS(=O)(=O)Nc1cc(-c2ccc3ncc(C#N)c(Nc4ccc(F)c(Cl)c4)c3c2)cnc1Cl
inactive: [8] 21.9%
active: [1] -0.801% | [2] -38.5% | [10] 4.09% | [3] -6.46% | [5] -16.4% | [6] -19.3% | [7] -17.7%

CCOC(=O)C1=C(C)C(Cl)=N/C1=C\c1[nH]c(Cl)c(C)c1C(=O)OCC
inactive: [1] 86.3% | [2] 65.1% | [10] 99.1% | [3] 95.4% | [5] 112% | [6] 116% | [7] 103% | [8] 104%

COc1ccc(Nc2ncccc2/C=C/C(=O)c2cc(OC)c(OC)c(OC)c2)cc1
active: [1] -22.4% | [2] -25.3% | [9] -15.4% | [5] -2.98% | [6] -88.2%
inactive: [3] 29% | [4] 64.6% | [7] 37.8% | [8] 14%

CCOC(=O)CC1CSC(Nc2ccccc2)=N1 (stereo not given)
inactive: [1] 98.5% | [2] 105% | [10] 101% | [3] 112% | [4] 105% | [5] 103% | [6] 102% | [7] 103% | [8] 99.8%

NC(=O)c1cnc(Nc2cccc(N)c2)nc1NCCCNC(=O)C1CCC1
inactive: [1] 77.1% | [2] 97.3% | [9] 119% | [3] 88.5% | [4] 27.1% | [5] 65.8% | [6] 82.6% | [7] 72.8% | [8] 108%

COc1cccc(NCc2nnc(Nc3ccc(Cl)cc3)c3ccccc23)c1
active: [1] -24.5% | [2] -28.1% | [9] 8.44% | [4] -11.9% | [5] 1.51% | [6] -53.6% | [7] 0.542% | [8] -5.42%
inactive: [3] 17.2%

Cc1ccc(C2CC(c3nc(-c4ccc(Cl)cc4)oc3C)=NN2C(=O)c2ccncc2)cc1 (stereo not given)
inactive: [1] 92.9% | [2] 83.2% | [9] 107% | [3] 82.5% | [4] 92.3% | [5] 70.7% | [6] 90.7% | [7] 83.1%

COc1ccc(Cn2cc3c(c2-c2ccccc2)CCc2cnoc2-3)cc1
active: [2] -25.3% | [6] -11.5% | [7] 9.15% | [8] 4.47%
inactive: [1] 29.9% | [9] 26% | [3] 54.7% | [4] 21.9% | [5] 21.7%

COc1ccc(C2=NN(C(C)=O)C(c3cn(-c4ccccc4)nc3-c3ccc(Cl)cc3)C2)cc1 (stereo not given)
active: [3] -23.5% | [6] -42.6%
inactive: [1] 10.7% | [2] 37.3% | [9] 68.1% | [4] 38.1% | [5] 54.1% | [7] 26.2%

Cc1nn(-c2ccccc2)c(N)c1N=C1NC(=O)/C(=C/c2ccc(Br)cc2)S1
inactive: [1] 36.8% | [2] 42.3% | [9] 72.7% | [3] 95.6% | [4] 84.8% | [5] 99.6% | [6] 72% | [7] 93.6% | [8] 77.7%

c1ccc2c(c1)CCCc1nnc3nc4ccccc4n3c1-2
inactive: [1] 20.5% | [2] 31.6% | [9] 37.8% | [3] 17.9% | [4] 50.3% | [5] 43.7% | [6] 23.6% | [7] 77.1% | [8] 24.6%

[2H]C([2H])([2H])Oc1ccc(F)cc1/C=C/C(=O)/C=C(/C=C/c1cc(F)ccc1OC([2H])([2H])[2H])OB(F)F
inactive: [1] 22.7% | [2] 10.7% | [9] 107% | [3] 74.7% | [5] 87.4% | [6] 42.1% | [7] 91.9% | [8] 76.5%

CC(=C(c1ccc(OCCN2CCCCC2)cc1)c1ccc(OCCN2CCCCC2)cc1)c1ccc(Cl)cc1
active: [1] -60.3% | [2] -61.7% | [9] -92.5% | [3] -88.8% | [4] -91.1% | [5] -83% | [6] -91.4% | [7] -72.4% | [8] -90.8%

CCOC(=O)c1c(C)c2c(n1Cc1ccccc1)CSCC2=O
active: [1] -2.43% [100 µM] | [2] -5.25% [100 µM] | [6] -2.49% [100 µM]
inactive: [9] 33.6% [100 µM] | [3] 11.8% [100 µM] | [4] 19.8% [100 µM] | [5] 32.6% [100 µM] | [7] 46.8% [100 µM]

C=Cc1cnc(Nc2ccc(OC)cc2)nc1NCCCNC(=O)C1CCC1
active: [1] 9.88%
inactive: [2] 43.8% | [9] 48% | [3] 46.4% | [4] 20.4% | [5] 44.6% | [6] 48.2% | [7] 18.7% | [8] 53.5%

C=CCN1C(=O)c2cccc3c(N4CCOCC4)ccc(c23)C1=O
active: [1] -9.38% | [2] -25.8% | [5] -14.5% | [6] -66.4% | [7] 4.58% | [8] 6.06%
inactive: [9] 21.4% | [3] 14.4% | [4] 13.9%

COC(=O)C(Cc1ccccc1)NC(=O)c1ccc(NC(=O)c2[nH]c(C)c(Cl)c2Cl)c(OC(C)C)c1 (stereo not given)
inactive: [1] 17.4% | [2] 57.9% | [9] 93.2% | [3] 39.7% | [5] 83.1% | [6] 12.9% | [7] 62.1% | [8] 31.4%

O=C(CCCCCCN1CC(=O)N2[C@H](c3ccc(Cl)cc3)c3[nH]c4ccccc4c3C[C@@H]2C1=O)NO
inactive: [1] 21.6% | [2] 24.5% | [9] 59.5% | [3] 74.3% | [4] 62.9% | [5] 33.5% | [6] 56.5% | [7] 63.7% | [8] 90.2%

O=[N+]([O-])c1ccc(-c2cn3nc(-c4c[nH]c5ccccc45)sc3n2)cc1
inactive: [1] 92.2% | [2] 93.1% | [9] 96.9% | [3] 88% | [4] 88.3% | [5] 89% | [6] 109% | [7] 99.9% | [8] 99.3%

COc1ccc(-c2nn(-c3ccccc3)cc2/C=C/C(=O)NNC(=O)Nc2ccc(C)cc2)cc1
inactive: [1] 64% | [2] 93.3% | [10] 98.1% | [3] 101% | [5] 93% | [6] 107% | [7] 99.7% | [8] 92.8%
